Measurements: PubChem BioAssay (Tox21)
Where “and” joins values, the source holds several entries; their conditions need not be identical. Equal entries are not always repeated. Inconclusive results are not listed. More than one record can exist for a structure, and the calls need not agree. Calls of active or inactive are those of the source. Unless noted, calls follow the shape of the dose curve; as a rule, active = well fitted curve in the direction sought with a large enough effect in the repeat runs; inconclusive = weak or mixed curves; inactive = no such curve, though single readings can be large; an effect the other way counts as inactive or inconclusive.

Key:
[1] = qHTS assay for small molecule agonists of the p53 signaling pathway (AID 651631; calls by dose curve; also: nearly all actives have a fitted effect of over 15% in size)
Method in brief: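 Beta-lactamase reporter activity under p53 response elements was quantified in HCT-116 cells by FRET fluorescence, following 16 h incubation with test compounds at 37 °C and 2 h substrate development at room temperature.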

[2] = qHTS assay for small molecules that induce genotoxicity in human embryonic kidney cells expressing luciferase-tagged ATAD5 (AID 651632); also: nearly all actives have a fitted effect of over 15% in size
Method in brief: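 Genotoxicity read-out via ATAD5-luciferase: HEK293T cells, 16 hr compound incubation at 37C, Amplite detection.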

[3] = qHTS assay for small molecule agonists of the p53 signaling pathway - cell viability (AID 651633; calls by dose curve;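 also: p53RE-bla HCT reporter cells with a stable beta-lactamase p53 reporter; series mostly up to about 83 µM; nearly all actives have a fitted effect of over 30% in size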)
Method in brief: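 p53RE-bla cells, seeded at 4,000 per well and rested 5 h at 37 C/5% CO2, received compounds in DMSO for 16 h at 37 C. CellTiter-Glo was then added, and luminescence was read after 30 min at room temperature to gauge cytotoxicity.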

[4] = qHTS assay for small molecules that induce genotoxicity in human embryonic kidney cells expressing luciferase-tagged ATAD5 - cell viability (AID 651634; calls by dose curve; also: nearly all actives have a fitted effect of over 25% in size)
Method in brief: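 Live-cell protease activity (CellTiter-Fluor, fluorescence) indicates viability. HEK293T cells with luciferase-tagged ATAD5; 15.5 hr compound treatment at 37C.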

[5] = qHTS assay for small molecule disruptors of the mitochondrial membrane potential - cell viability (AID 720634; calls by dose curve;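 also: human HepG2 liver cancer cells; series mostly up to about 83 µM; nearly all actives have a fitted effect of over 20% in size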)
Method in brief: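 Human hepatoma HepG2 cells were treated for 1 hr with test chemicals, then given m-MPI dye and CellTiter-Glo. Cell viability reflects luminescence proportional to cellular ATP.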

[6] = qHTS assay for small molecule disruptors of the mitochondrial membrane potential (AID 720635)
Method in brief: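 HepG2 cells (2,000/well) attached overnight at 37C, then took compound for 1 hr at 37C, 5% CO2. Mito-MPS dye was added for 30 min; fluorescence was read at 490/535 nm (monomers) and 540/590 nm (aggregates).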

[7] = qHTS assay to test for compound auto fluorescence at 590 nm (red) in HepG2 cells (AID 720674)
Method in brief: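 Compound auto-fluorescence is scored relative to Rose Bengal sodium, measured at 540/590 nm in live HepG2 cultures after 1 hr compound contact (37 C, 5% CO2).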

[8] = qHTS assay to test for compound auto fluorescence at 535 nm (green) in HepG2 cells (AID 720675)
[9] = qHTS assay to test for compound auto fluorescence at 460 nm (blue) in HEK293 cells (AID 720678)
Method in brief: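 HEK293 cells (2,000/well, medium with 10% dialyzed FBS) attached 4-5 hr, then exposed to compound overnight at 37C, 5% CO2. Blue fluorescence read at 405/460 nm, with triamterene as reference fluorophore.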

[10] = qHTS assay to test for compound auto fluorescence at 590 nm (red) in HEK293 cells (AID 720679)
Method in brief: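 HEK293 cells (2,000/well, 10% dialyzed FBS) attached 4-5 hr, then dosed with compound or DMSO and incubated overnight at 37C, 5% CO2. Red fluorescence read at 540/590 nm, Rose Bengal sodium as reference fluorophore.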

[11] = qHTS assay to test for compound auto fluorescence at 535 nm (green) in HEK293 cells (AID 720680)
[12] = qHTS assay to test for compound auto fluorescence at 535 nm (green) in HEK293 cell free culture (AID 720682)
Method in brief: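 Each library compound, or DMSO control, is added by pintool to medium alone, comprising DMEM and 10% FBS. Emission at 535 nm following 485 nm excitation is quantified against fluorescein.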

[13] = qHTS assay to test for compound auto fluorescence at 590 nm (red) in HEK293 cell free culture (AID 720683)
Method in brief: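 Tox21 10K library compounds were pinned into cell-free DMEM with 10% FBS and fluorescence was read at excitation 540 nm. Activity is expressed as Rose Bengal sodium equivalency.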

[14] = qHTS assay to test for compound auto fluorescence at 590 nm (red) in HepG2 cell free culture (AID 720684)
Method in brief: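 Red fluorescence (540 nm excitation, 590 nm emission) was measured after compound transfer into cell-free MEM supplemented with 10% FBS. Values are equivalencies against Rose Bengal sodium.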

[15] = qHTS assay to test for compound auto fluorescence at 460 nm (blue) in HepG2 cell free culture (AID 720685)
Method in brief: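 Compound (23 nL) or DMSO pinned into cell-free MEM with 10% FBS; blue fluorescence read at 405/460 nm excitation/emission, expressed as auto-fluorescence equivalency to triamterene.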

[16] = qHTS assay to test for compound auto fluorescence at 535 nm (green) in HepG2 cell free culture (AID 720686)
[17] = qHTS assay to test for compound auto fluorescence at 460 nm (blue) in HepG2 cells (AID 720687)
Method in brief: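 Cells (2,000/well in MEM with 10% FBS) attached overnight at 37 C, then were exposed to compound or DMSO for 1 hr at 37 C, 5% CO2. Fluorescence read at Ex/Em 405/460 nm, expressed as triamterene-equivalent signal.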

[18] = biological target: Glucocorticoid receptor (Homo sapiens) (UniProt P04150); test: qHTS assay to identify small molecule agonists of the glucocorticoid receptor (GR) signaling pathway (AID 720691; active = well fitted activation curve with a large enough effect in the signal ratio in the repeat runs, not every such curve was filed as active; the % refers to the signal ratio; also: potency is read from the fitted curve at half-maximal effect)
Method in brief: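 Beta-lactamase reporter activity, read as fluorescence intensity, was measured in GR-bla HeLa cells exposed to compounds for 18 h at 37 C and then loaded with LiveBLAzer B/G FRET substrate for 2 h at room temperature.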

[19] = biological target: Glucocorticoid receptor (Homo sapiens) (UniProt P04150); test: qHTS assay to identify small molecule antagonists of the glucocorticoid receptor (GR) signaling pathway (AID 720692; active = well fitted inhibition curve with a large enough effect in the signal ratio in the repeat runs, not every such curve was filed as active; the % refers to the signal ratio)
Method in brief: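 Fluorescence from cleaved LiveBLAzer B/G FRET substrate reports GRE-driven beta-lactamase in HeLa cells; compounds are tested against 5 nM dexamethasone (final) over 18 h at 37 C, substrate incubation 2 h at room temperature.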

[20] = qHTS assay to test for compound auto fluorescence at 460 nm (blue) in HEK293 cell free culture (AID 720681)
Method in brief: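 Test compounds were pinned into cell-free culture medium (DMEM with 10% FBS) and fluorescence was read directly at Ex/Em 405/460 nm. Signals were expressed as fluorescence equivalents of triamterene, with DMSO vehicle as control.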

Measured: Potency

Glucocorticoid receptor (Homo sapiens), sequence (P04150 whole entry, looked up): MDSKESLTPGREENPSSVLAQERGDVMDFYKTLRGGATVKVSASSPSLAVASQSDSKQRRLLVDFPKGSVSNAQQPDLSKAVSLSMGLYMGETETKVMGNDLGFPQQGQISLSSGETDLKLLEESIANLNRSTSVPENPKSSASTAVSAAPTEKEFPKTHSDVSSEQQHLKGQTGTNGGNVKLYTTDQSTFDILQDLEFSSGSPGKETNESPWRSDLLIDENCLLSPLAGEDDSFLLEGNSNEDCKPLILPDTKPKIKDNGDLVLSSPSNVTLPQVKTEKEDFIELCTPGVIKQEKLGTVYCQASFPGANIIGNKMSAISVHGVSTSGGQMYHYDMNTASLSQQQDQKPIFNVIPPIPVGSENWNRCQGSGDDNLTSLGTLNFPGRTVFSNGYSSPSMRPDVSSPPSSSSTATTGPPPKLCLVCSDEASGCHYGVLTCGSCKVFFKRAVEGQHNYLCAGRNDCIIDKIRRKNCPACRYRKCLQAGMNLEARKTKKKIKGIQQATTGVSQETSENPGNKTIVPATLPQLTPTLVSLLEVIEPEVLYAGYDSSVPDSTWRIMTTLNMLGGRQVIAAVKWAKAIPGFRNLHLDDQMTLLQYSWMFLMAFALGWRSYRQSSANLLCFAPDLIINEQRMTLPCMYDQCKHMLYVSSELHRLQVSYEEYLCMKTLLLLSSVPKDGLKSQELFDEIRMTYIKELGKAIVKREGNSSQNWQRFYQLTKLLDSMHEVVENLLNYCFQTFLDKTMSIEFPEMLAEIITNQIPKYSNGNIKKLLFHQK

O=C1CCCCCCCCCCCN1
not listed: [20]
inactive: all other assays above

O=C1OC(=O)C2CCCCC12 (stereo unspecified)
not listed: [14] | [18] | [20]
inactive: all other assays above

O=S(O)CO
not listed: [18] | [19] | [20]
inactive: all other assays above

NC(=O)c1ccc(N)cc1
not listed: [6]
inactive: all other assays above

C=C[Si](OC(=C)C)(OC(=C)C)OC(=C)C
not listed: [6] | [18] | [19]
inactive: all other assays above

CCCN1CCCC[C@H]1C(=O)Nc1c(C)cccc1C
not listed: [6] | [18] | [19]
inactive: all other assays above

CCCCCOC(=O)CCCCC
not listed: [6] | [15] | [18] | [19]
inactive: all other assays above

O=c1n(CCO)c(=O)n(CCO)c(=O)n1CCO
not listed: [12] | [18] | [19] | [20]
inactive: all other assays above

CC(C)CNCC(C)C
not listed: [12] | [18] | [19]
inactive: all other assays above

CCCCCCCCS(=O)(=O)Cl
not listed: [14] | [19] | [20]
inactive: all other assays above

CCc1nccnc1CC
not listed: [6] | [18] | [19]
inactive: all other assays above

c1ccc(CC2=NCCN2)cc1
not listed: [15] | [18] | [19] | [20]
inactive: all other assays above

CCN(CC)CCOCCOC(=O)C1(c2ccccc2)CCCC1
not listed: [6] | [19]
inactive: all other assays above

O=C(O)c1ccccc1OP(=O)(O)O
not listed: [18] | [20]
inactive: all other assays above

Cc1cccc(C)c1NC(=O)C(C)N (stereo unspecified)
not listed: [12]
inactive: all other assays above

O=C(O)Cc1ccc(CCNS(=O)(=O)c2ccc(Cl)cc2)cc1
not listed: [6] | [18]
inactive: all other assays above

COCCc1ccc(OCC(O)CNC(C)C)cc1 (stereo unspecified)
inactive and 10.7 µM (active): [18]
not listed: [14] | [15]
inactive: all other assays above
